Here are results for 98 compounds from PubChem BioAssay AID778 (Sanford-Burnham Center for Chemical Genomics, 2007).

The campaign covered roughly 96,000 compounds. About 20,000 (21%) were called active. These entries were drawn from the full list. A number with no mark means an inactive call.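 How the source made its calls: active means CYP2C19 inhibition above a set limit at 5 µM in the primary screen (cut at about 50% in these data); inactive means the rest.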

Usually inhibition stands for the relative decrease from the control value, in per cent.

This assay deals with Cytochrome P450 2C19 (Homo sapiens) (UniProt P33261). The assay is described as follows: blockers of cytochrome P450 2C19 activity – biochemical, luminescence, ADME assay, primary screen (AID 778).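 Further: plate controls were negative control wells for no effect and 2.5 mM tranylcypromine positive control for full effect.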 To be noted: CYP2C19 Supersomes, luciferin-H EGE luminescence, 30 min; at 5 µM; active compounds read high.
Cytochrome P450 2C19 (Homo sapiens), sequence (P33261 whole entry, looked up): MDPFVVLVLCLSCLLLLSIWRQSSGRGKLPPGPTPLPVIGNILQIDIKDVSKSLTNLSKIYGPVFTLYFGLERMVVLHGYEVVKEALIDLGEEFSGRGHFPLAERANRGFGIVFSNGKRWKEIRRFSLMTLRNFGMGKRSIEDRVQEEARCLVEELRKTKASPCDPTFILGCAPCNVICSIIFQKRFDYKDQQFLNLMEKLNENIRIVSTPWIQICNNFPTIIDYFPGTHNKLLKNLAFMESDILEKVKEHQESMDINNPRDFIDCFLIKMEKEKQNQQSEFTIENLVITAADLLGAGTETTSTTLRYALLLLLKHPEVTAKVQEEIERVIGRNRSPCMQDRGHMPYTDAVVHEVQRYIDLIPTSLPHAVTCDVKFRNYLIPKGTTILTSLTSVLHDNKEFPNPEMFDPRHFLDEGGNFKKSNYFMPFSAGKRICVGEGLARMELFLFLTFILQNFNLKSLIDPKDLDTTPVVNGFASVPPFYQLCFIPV
For the compound `Cc1cccc(NC(=O)N(Cc2cc3cc(C)cc(C)c3[nH]c2=O)CC2COCCO2)c1` (stereo not drawn), the inhibition is 76.8% (active). In the case of `COC(=O)[C@H](C(C)C)n1c(C)c(C(C)=O)c(C(C)=O)c1C` it was 6.6%. As to `Cc1nc2ccccc2c2oc(C(=O)NCCCN3CCC(C)CC3)cc12`, the inhibition is -6.7%. As for `C=CCNC(=O)c1ccc(C)c(Br)c1`, the inhibition was 19.1%. For the compound `CCN(CC)C(=O)N1CCN(C(=O)c2ccc(C)cn2)CC1`, the inhibition is 4.3%. Turning to `Cc1ccc(NC(=O)Cn2nc(C)c3ccccc3c2=O)c(C)c1`, the inhibition was 56.1% (active). Regarding `O=C(Nc1ccc(S(=O)(=O)N2CCCCC2)cc1)c1cnccn1`, the inhibition is 9.9%. `O=C(Cc1nn[nH]n1)NCCC1=CCCCC1`: the inhibition is -1.9%. Take `N#Cc1ccc(CSc2nnc(-c3ccccn3)n2-c2ccc(Cl)cc2)cc1`: the inhibition was 18.3%. As for `CCn1c(CSc2ncccn2)nnc1SCC(=O)N1c2ccccc2CC1C` (stereo not drawn), the inhibition was 18.8%. For the compound `CN1CCN(C(=O)Cn2c(C(F)(F)F)nc3ccccc32)CC1`, the inhibition is -11.1%. For `CCCCc1nnc(NC(=O)CSc2nc(C)cc(=O)[nH]2)s1`, the inhibition is 4.3%.

On to `CCC/C(O)=C1\C(=O)CC(C)(C)CC1=Nc1ccccc1OC`, for which the inhibition is 45.5%. Consider `CCCCNC(=O)C(=O)c1ccccc1NC(C)=O`, for which the inhibition was 13%. Regarding `CCOc1ccc(CNC(=O)C2CCC(=O)N2C2CCCC2)cc1OC` (stereo not drawn), the inhibition was -0.1%.

With `CC(NC(=O)c1cc(-c2ccccc2)on1)c1ccccc1` (stereo not drawn), the inhibition is 13%.

Take `CC(=O)NS(=O)(=O)c1ccccc1`: the inhibition was 4.6%. On to `O=C(O)c1cc(S(=O)(=O)N2CCCCCC2)c(Cl)cc1Cl`, for which the inhibition was 0%. Regarding `CCc1ccc(CNC(=O)C2CC(=O)N(CCc3ccc(C)cc3)C2)cc1` (stereo not drawn), the inhibition is 54.2% (active).

In the case of `COc1ccc(SCc2noc(C(=O)NCC3CCCO3)c2C(=O)O)cc1` (stereo not drawn), the inhibition was 11.5%. With `Cc1nc2ccccc2c(-c2ccccc2)c1C(=O)c1ccccc1`, the inhibition is 12%. For the compound `Oc1c(C(c2ccccn2)N2CCOCC2)ccc2cccnc12` (stereo not drawn), the inhibition is -8.6%.

Turning to `COc1cccc2sc(Nc3nc(C)c(C(C)=O)s3)nc12`, the inhibition was 12.5%. Take `COc1ccc(C(=O)Oc2cc(/C=N/NS(=O)(=O)c3ccc(C)cc3)ccc2OC)cc1`: the inhibition was 4.8%.

Take `COc1ccc(C(C)=O)cc1COC(=O)Cn1cnc2ccccc2c1=O`: the inhibition is 28.2%. For `CC/C(C)=N/Nc1nc2sc3c(c2c(=O)[nH]1)CC(C)(C)OC3`, the inhibition was 36.9%. The figure for `O=C(CN1CCN(S(=O)(=O)/C=C/c2ccccc2)CC1)NC(=O)NCc1ccco1` is 54% (active). The figure for `C/C(Cl)=C\Cn1c(Nc2cccc(C)c2)nc2c1c(=O)n(C)c(=O)n2C` is -5.6%.

For `Cc1nc(NC(=O)c2cccc(Cl)c2)sc1-c1csc(Nc2cccc(Cl)c2)n1`, the inhibition was -18.9%. Consider `O=C(c1ccc(S(=O)(=O)N2CCOCC2)cc1)N1CCN(c2ccccc2)CC1`, for which the inhibition was -4.7%. The figure for `O=C(CN1CCN(c2ccccn2)CC1)NCc1cccs1` is 34.7%; for `Cc1ccc(CNC(=O)C2CCCN2C(=O)NCc2ccccc2)cc1` (stereo not drawn) it is 0.7%; for `CCOC(=O)c1sc(/N=C/Nc2nc(C)c(C(=O)OCC)s2)nc1C` it is 7.2%. As for `CC(=O)c1cccc(S(=O)(=O)N2CCC(n3nnc4cc(F)ccc43)CC2)c1`, the inhibition was 43.1%. The figure for `COC(=O)Nc1c(C)n(C)n(-c2ccccc2)c1=O` is -13.8%. The figure for `O=C(NCc1ccco1)c1cc2sccc2n1Cc1ccc(F)cc1` is 32.8%; for `O=C(CSc1nc(C2CC2)nc2ccccc12)Nc1ccc2c(c1)OCCO2` it is 19.7%; for `COc1ccc(OC)c(NC(=O)Cn2c(=O)oc3ccccc32)c1` it is 42.2%.

Take `CCOc1cc(S(=O)(=O)NCc2ccc3c(c2)OCO3)ccc1F`: the inhibition was 91.8% (active). The figure for `CCOc1ccccc1NC(=O)C1CCC(CNc2c(N3CCOCC3)c(=O)c2=O)CC1` (stereo not drawn) is -13.1%; for `Cc1ccc(N(CC(O)CN2CCCC2)S(=O)(=O)c2ccccc2)cc1` (stereo not drawn) it is 16.8%; for `Cc1cc(O)ccc1-c1cnc2ccccc2n1` it is 60.7% (active).

As for `CCOc1ccc(S(=O)(=O)Nc2ccc(S(=O)(=O)Nc3cc(OC)ccc3OC)cc2)cc1`, the inhibition is 91.8% (active).

For `CCOC(=O)CSc1nnc(CNc2nc(-c3ccccc3)cs2)n1C`, the inhibition was 35%. For the compound `COC(=O)c1ccc(OCC(=O)NC(C)(C)C)cc1`, the inhibition was 67.1% (active). In the case of `CCOc1cc2[nH]c(=S)n(CCN3CCCCC3C)c(=O)c2cc1OCC` (stereo not drawn) it was 2.3%; in that of `Cc1cc(C)c2c(-n3cccc3)c(NC(=O)OCc3ccccc3)sc2n1`, 4.8%; in that of `Fc1ccc2[nH]c3c(N4CCN(Cc5ccc6c(c5)OCO6)CC4)ncnc3c2c1`, 61.2% (active). `O=C(COc1ccc(Cl)cc1)NCCSc1ccccc1`: the inhibition was 14.6%.

As to `Cc1occc1C(=O)Nc1nnc(-c2ccncc2)s1`, the inhibition is 98.1% (active). Take `Cc1ccnc(N2CCC(C(=O)NC3CCCCCC3)CC2)n1`: the inhibition was 94.4% (active).

With `CC(C)Oc1ccc(Oc2ccc(C(F)(F)F)cn2)cc1`, the inhibition was 23.2%. Consider `Cc1cc2c(=O)n(C)c(SCC(=O)c3cc4ccccc4o3)nc2s1`, for which the inhibition is 85.9% (active). As for `COc1cccc(NC(=O)c2ccccc2SC)c1`, the inhibition was 6.7%. For `Cc1nnc(SCc2nc3ccccc3nc2C)s1`, the inhibition is 52.6% (active). As for `CC1CCCN(c2ccc(C(=O)NCCc3ccccc3)cn2)C1` (stereo not drawn), the inhibition was 60.7% (active). As for `CCCS(=O)(=O)N1CCCC(C(=O)NCc2ccco2)C1` (stereo not drawn), the inhibition was -10.8%. Take `O=C(CSc1nc2ccccc2o1)N1CCN(c2ccccc2)CC1`: the inhibition is 55.6% (active). The figure for `COc1ccccc1NS(=O)(=O)N(C)C` is 4.9%. `COc1ccc(N(CC(=O)NC2CCCCC2)S(=O)(=O)c2c(C)[nH]c(=O)[nH]c2=O)cc1`: the inhibition was 11.3%. The figure for `CC(Oc1ccc(Cl)cc1)C(=O)Nc1ncccn1` (stereo not drawn) is 30%; for `COc1ccc(NS(=O)(=O)c2ccc(NC(=S)NC(=O)CC(C)C)cc2)cc1` it is 25.1%. Regarding `N#Cc1nc(-c2ccc(OCc3ccccc3)cc2)oc1NCCCN1CCOCC1`, the inhibition was 7.4%. With `CCOCC(=O)Nc1cc(OC)c(Cl)cc1OC`, the inhibition was 29.8%. Turning to `CON(C)S(=O)(=O)c1ccc2c(c1)NC(=O)C1CCCN21` (stereo not drawn), the inhibition is 4.3%. On to `COc1ccc(-n2nc(C(=O)NCC(=O)Nc3cccc(C)n3)c3ccccc3c2=O)cc1`, for which the inhibition is -1.3%. Consider `COC(=O)Cc1cc(=O)oc2c(C)c(O)ccc12`, for which the inhibition was 17.9%. As for `CCOC(=O)N1CCN(C(=O)CSc2ccc(Cl)cc2)CC1`, the inhibition is 71.6% (active). The figure for `CCOc1ccc(-c2cn(S(=O)(=O)c3cccc4nsnc34)nc2N)cc1` is 3.8%; for `O=C(Nc1cc(N2CCOCC2)ncn1)NC1(C(F)(F)F)Oc2ccc(Cl)cc2O1` (stereo not drawn) it is 1%. `COc1cc(OC)cc(C(=O)Nc2ccc(-c3nc4ccccc4o3)c(O)c2)c1`: the inhibition was 22.3%. On to `Cc1cccc(NC(=O)CSc2nc3c(c(=O)[nH]2)CCCC3)c1C`, for which the inhibition was 17.6%. `CCCS(=O)(=O)N1CCCC(C(=O)NCCN2CCCCC2C)C1` (stereo not drawn): the inhibition is -13.4%.

For `O=C(NC12CC3CC(CC(C3)C1)C2)N1CCCC(CO)C1` (stereo not drawn), the inhibition was 6.5%. Consider `O=C(NC1CCc2ccccc21)C12CN(Cc3ccccc3)CC1C(c1cccc([N+](=O)[O-])c1)=NO2` (stereo not drawn), for which the inhibition is 14.2%.

Regarding `c1ccc2[nH]c(NCCN3CCOCC3)nc2c1`, the inhibition was 7.5%. For `CN(C)/C=C1/C(=O)Nc2ccccc21`, the inhibition was -9.6%. In the case of `CC1=NN(c2cccc(Cl)c2)C(=O)C12CC(C)=C(C)CS2` (stereo not drawn), the inhibition is 90% (active). For `COc1ccc(C2CC(=O)C=C(NCC3CCCO3)C2)cc1` (stereo not drawn), the inhibition is 19.6%. The figure for `C=C(C)COc1ccc(-c2n[nH]c(C)c2-c2ccccc2)c(O)c1` is 33.7%; for `CC(C)(C)c1cc2cccnc2n1Cc1cccc(F)c1` it is 14.8%; for `O=C(COc1ccc(F)cc1)N(CC1=CCS(=O)(=O)C1)c1ccccc1` it is -5.1%. In the case of `CCOC(=O)C1C(=O)OC2(CCCC2)C1C(=O)OCC` (stereo not drawn) it was 23.9%; in that of `N#CC(C(N)=O)=C1CCC2(CC1)OCCCCO2`, 24.1%; in that of `CC(C)c1cc(C(=O)O)n[nH]1`, -11.8%. In the case of `Cn1c2c(c(=O)n(C)c1=O)[C@@H]1c3c(ccc4ccccc34)OC[C@@H]1CO2`, the inhibition is 33.8%. The figure for `CCOc1ccccc1C1CC(c2ccc(Cl)cc2)Nc2nc(N)nn21` (stereo not drawn) is 90.2% (active); for `CNC(=S)NNC(=O)c1sccc1OCc1ccccc1` it is 20.4%; for `Cc1ccc(C(=O)N/N=C/c2sc(=O)n(Cc3cccc(C(=O)O)c3)c2Cl)cc1` it is 22.8%. Take `CCOC(=O)c1c(NC(=O)CCl)sc(C(=O)N(CC)CC)c1C`: the inhibition was 56.1% (active).

For the compound `CN(Cc1ccccc1)c1nc2c(c(=O)[nH]c(=O)n2C)n1CCSc1nc2ccccc2[nH]1`, the inhibition was 38.5%. Take `COc1ccc(C2CC(=O)Nc3cc(C)c(C)cc32)c(OC)c1OC` (stereo not drawn): the inhibition is 94.5% (active). As for `Nc1nonc1-c1nc2ccccc2n1CCC(=O)O`, the inhibition is -2.5%. As for `CC1CCC(NS(=O)(=O)c2ccc3c(c2)n(C)c(=O)c(=O)n3C)CC1` (stereo not drawn), the inhibition was 8.2%.

Turning to `COC(=O)c1ccc(NC(=O)CN(c2ccc(C)cc2)S(=O)(=O)c2c(C)n[nH]c2C)cc1`, the inhibition is 35%. Take `COC(=O)CN1C(=O)C(O)=C(C(C)=O)C1c1ccc([N+](=O)[O-])cc1` (stereo not drawn): the inhibition was -14.6%. In the case of `Cc1ccc(C(=O)NNC(=O)OC(C)(C)C)c(Cl)c1` it was 14.6%; in that of `C=CCn1c(SCc2csc(C)n2)nc2scc(-c3ccc(C)o3)c2c1=O`, 16.7%.
